67 compounds from ChEMBL document CHEMBL4513216, “Probing the Open Global Health Chemical Diversity Library for Multistage-Active Starting Points for Next-Generation Antimalarials” (ACS Infect Dis, 2020) can be followed below.

About 8,600 (12%) of roughly 69,000 compounds showed an effect of 50% or more. Many of the other results were omitted from the sample, so strong results are more common in it than they were.

The test relates to Plasmodium berghei. The test is described as follows: Screen against P. berghei liver stage (PbLuc), transformed with Luciferase, at 10uM. In kind it is functional, HepG2. As to conditions: tested at 10 uM.
As to `CN(C)C(=O)N1CC2(CCOCC2)c2cc(NC(=O)CCO)ccc21`, the INHIBITION is 45.2%.

As to `Cc1nc(COCc2cnc3n2CCN(C)C3C)cs1` (configuration not stated), the INHIBITION amounted to 52.3%.

With `CC(C)c1ccc(C(CN)N2CCc3sccc3C2)cc1` (configuration not stated), the INHIBITION worked out at 82.2%.

Turning to `CCn1cc(CN2CCC(O)(Cn3ccc4ncccc43)CC2)cn1`, the INHIBITION is recorded as 38.8%.

In the case of `Cc1cccc(CN2C[C@@H]3COC[C@]3(CNC(=O)c3ccno3)C2)n1`, the INHIBITION is -30%.

On to `Cc1cc(C)n(CC2CCCCN2CC(=O)Nc2nnc(C)s2)n1` (configuration not stated), for which the INHIBITION is listed as -16.5%.

Turning to `Cc1c(C(=O)O)cnn1-c1ccc(-c2nc(C3CC3)no2)cn1`, the INHIBITION is 34%.

As for `Cc1cc(CN(C)C(=O)C(c2ccccc2)N2CCSCC2)no1` (configuration not stated), the INHIBITION is on record as 17.5%.

Regarding `O=C1COC2(CCN(Cc3ccc(F)cc3)CC2)CN1`, the INHIBITION worked out at -7.35%.

Regarding `Cc1cnc(C)c(N2CCN(CC3CCCO3)CC2)n1` (configuration not stated), the INHIBITION was found to be 4.93%.

On to `CCc1ncc(CN2CCN(CCOC)CC2)cn1`, for which the INHIBITION was found to be 11.1%.

In the case of `Cc1cc(CN2CCCC(Cn3cncn3)C2)on1` (configuration not stated), the INHIBITION came to 35.3%.

As for `c1ccc2c(c1)CCN(c1nc(-c3ccncc3)nc3c1CCNC3)C2`, the INHIBITION is listed as 58%.

Take `Cc1noc(C)c1CCC(=O)N1CCOCC1CCc1cnccn1` (configuration not stated): the INHIBITION is recorded as 25.8%.

With `CCc1n[nH]c(C2CN(C(=O)CCCn3cccn3)CCO2)n1` (configuration not stated), the INHIBITION was found to be 56.1%.

For the compound `O=C(N1CCC(Nc2cccnn2)CC1)C1(c2ccc(F)cc2)CC1`, the INHIBITION was 30.2%.

For the compound `COC(=O)CCC(=O)N1CCC2(CN(Cc3cccc(Cl)c3)C2)C1`, the INHIBITION stood at 57.9%.

Consider `NCC1CCCCN1C(=O)Cc1cccc(Cl)c1` (configuration not stated), for which the INHIBITION worked out at 19%.

For `CN1CCC(N(Cc2ccncc2)C(=O)COCC2CCCCO2)CC1` (configuration not stated), the INHIBITION is on record as 17.2%.

Turning to `CC(C(=O)Nc1ccc(N2CCCCC2)nc1)n1cncn1` (configuration not stated), the INHIBITION is listed as 28.8%.

For `CC(C)NC(=O)Nc1ccc(CS(C)(=O)=O)cc1`, the INHIBITION is listed as 28.3%.

Consider `CCc1cc(O)nc(C2CCCN2C(=O)c2cc(C)no2)n1` (configuration not stated), for which the INHIBITION is listed as 26.9%.

`Cc1noc(C)c1-c1ccc(C2CCCN2C(=O)c2cccnc2)nc1` (configuration not stated): the INHIBITION was -5.71%.

With `COCc1n[nH]c2c1CN(C(=O)c1ccncc1)C2`, the INHIBITION is listed as 21.6%.

`CN(CCc1ccccn1)C(=O)Nc1cccnc1N1CCCC1`: the INHIBITION worked out at 44.7%.

Consider `CC(=O)NCCc1ccc(S(=O)(=O)Nc2ccc(C)c(F)c2)s1`, for which the INHIBITION turned out to be 32.3%.

On to `Cn1cccc1-c1cc(C(=O)NCCCc2csc(N)n2)[nH]n1`, for which the INHIBITION is 35%.

On to `CCCOC1CCCN(C(=O)c2cc(CN(CC)CC)c(CC)o2)C1` (configuration not stated), for which the INHIBITION is given as 18.5%.

Take `Cc1cccc(S(=O)(=O)N2CCCC3(CCCN3S(C)(=O)=O)C2)c1` (configuration not stated): the INHIBITION turned out to be -61.6%.

As to `Cc1cccc(CN2CCc3nnc(Cn4cccc4)n3CC2)n1`, the INHIBITION was 23.5%.

As for `CC1CCN(C(=O)[C@@H]2CC[C@@H]3[C@@H](CCN3c3ncc(F)cn3)O2)CC1`, the INHIBITION is given as 62.4%.

Regarding `Cc1nc(CN2CCCC(N(C)CCc3ccncc3)C2)no1` (configuration not stated), the INHIBITION turned out to be 25.7%.

For `Nc1nc(CCC(=O)N2C[C@H](c3ccccc3)[C@@H](N)C2)cs1`, the INHIBITION was found to be 51%.

For `COCCCNC(=O)CN(C)C(C)c1nc(C)no1` (configuration not stated), the INHIBITION worked out at 14.6%.

As for `N[C@H]1CN(C(=O)CCC(F)(F)F)C[C@@H]1c1ccccc1`, the INHIBITION is 36.5%.

As to `Cc1nc2c(c(NCc3ccccc3)n1)CCN(C(=O)C1CCC1)CC2`, the INHIBITION is given as 42.3%.

Consider `Cc1nc(C)c2c(n1)CCN(Cc1nccn1C)CC2`, for which the INHIBITION was determined as 45.7%.

For the compound `Fc1ccccc1CN1C[C@@H]2OCCN(c3ncccn3)[C@@H]2C1`, the INHIBITION was determined as 42.7%.

`Cn1cc(-c2cnc(-c3ccnn3C)nc2)cc1C(=O)NC1CC1`: the INHIBITION is listed as 24.6%.

`COC(=O)CN(C(=O)c1cc(C)c(F)cc1F)c1cccc(C)n1`: the INHIBITION came to 61.7%.

On to `c1cnc(N2CCC(c3n[nH]c4ncccc34)C2)nc1` (configuration not stated), for which the INHIBITION turned out to be 15.9%.

Regarding `CCC(NC1CCCC1)c1ccc(S(C)(=O)=O)cc1` (configuration not stated), the INHIBITION is on record as 22.1%.

For `O[C@@H]1CC(CNCC2CC2)(COc2cccnc2)C[C@@H]1O` (some centres not stated), the INHIBITION is on record as 51%.

As to `CC(=O)N1[C@H](Cn2cncn2)C[C@@H]2CN(Cc3ccncc3)CC[C@@H]21`, the INHIBITION is recorded as 55.9%.

As to `CN(C)C(=O)NCC(=O)N1CCCC2(CCC(=O)N(CC3CC3)C2)C1` (configuration not stated), the INHIBITION was determined as 24.9%.

Turning to `Cc1nc(N2CCN(C(=O)c3ccccn3)CC2)c2c(n1)c(C)nn2C`, the INHIBITION was 12.6%.

As for `NC(=O)[C@@H]1CCCN1C(=O)c1csc(-c2ccc(C(F)(F)F)cc2)n1`, the INHIBITION was determined as 28.4%.

As to `C[C@H](N)C(=O)N1CCC(c2[nH]ncc2-c2ccccc2)CC1`, the INHIBITION amounted to -15.65%.

For the compound `CC(=O)N1CCC(c2cncc(N3CCCC(O)C3)n2)CC1` (configuration not stated), the INHIBITION amounted to -6.73%.

Turning to `CC(=O)c1cccc(CN2CC(Oc3ccccc3C)C2)c1`, the INHIBITION is recorded as 52%.

For the compound `COCCNS(=O)(=O)c1c(C)sc2ccccc12`, the INHIBITION was -35%.

`NC(=O)CN1CCCC(c2ccnc(Nc3ncccn3)c2)C1` (configuration not stated): the INHIBITION is 37.55%.

Turning to `CC(NS(=O)(=O)CCc1ccccn1)c1ccccc1Br` (configuration not stated), the INHIBITION was determined as -9.35%.

For `CC(C)c1nnc(CN2CCN(CC(O)c3ccccc3)CC2)o1` (configuration not stated), the INHIBITION worked out at 36.1%.

Take `CC(C(=O)NCCN1CCOCC1)n1cncn1` (configuration not stated): the INHIBITION stood at -2.33%.

In the case of `NCc1ccnc(Oc2ccccc2)c1`, the INHIBITION is reported as -18.5%.

For `Cc1nn(C)c(C)c1C1CCCN1Cc1nc(-c2ccccn2)no1` (configuration not stated), the INHIBITION came out at 11.9%.

For `Cc1ccc(Cn2ccc(NS(C)(=O)=O)n2)cc1`, the INHIBITION was determined as -36.5%.

In the case of `O=C(COCC1CC1)N1CCCC1c1nc(-c2ccccc2F)c[nH]1` (configuration not stated), the INHIBITION was found to be 46.4%.

On to `CCCNC(=O)NC(=O)CN1C=Nc2ccccc2S1(=O)=O`, for which the INHIBITION was -3.7%.

Consider `O=C(COC1CCCC1)NCCCn1nc2ccccn2c1=O`, for which the INHIBITION is reported as -24.6%.

In the case of `COc1ccc(CN(CC2CCCO2)c2nc3c(s2)c(C)nn3C)cc1` (configuration not stated), the INHIBITION is 87.1%.

Turning to `O=C(c1ccncc1)N1CCCC2(COCCN(c3ccccc3)C2)C1` (configuration not stated), the INHIBITION is on record as -6.82%.

Consider `Cn1ncc(NCc2cccc(COC(C)(C)C)c2)c(Cl)c1=O`, for which the INHIBITION was determined as 80.6%.

As to `Cc1ccc(-c2ccnc(NC(c3ncccc3C)C3CC3)n2)c(C)n1` (configuration not stated), the INHIBITION is on record as 51.2%.

With `COc1cccc(S(=O)(=O)CCN2CCC3(CC2)OCCO3)c1`, the INHIBITION came to 60%.

On to `CCOc1ccc(NC(=O)NCc2cccnc2OCC)cc1`, for which the INHIBITION was 13.6%.
